Screening data deposited in PubChem by National Center for Advancing Translational Sciences (NCATS).
HT1080-NT tox = kills 2HG-producing HT-1080-NT fibrosarcoma cells | HT-1080-NT fibrosarcoma viability, CellTiter-Glo ATP luminescence, 48 h | Potency, µM (doses to about 46.1 µM), inactives show top-dose activity, negative = less viability, hits mostly cytotoxic | actives 1.6% (n = 360,000) | AID 686970;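 note: NT is the 2HG producing partner of a matched IDH1 knockdown line; potency is the fitted concentration of half-maximal effect; 0% = DMSO-treated cells and -100% = media-only wells without cells; nearly all actives have a fitted effect of over 55% in size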
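Compounds were tested in concentration-response format on HT-1080-NT cells for 48 hours at 37 degrees C. Cell viability came from CellTiter-Glo luminescence; curves were classified by r2, response magnitude and activity.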
HT1080 IDH1KD tx = toxicity to HT-1080 IDH1 knockdown cells (counter line); Potency, µM (doses to about 46.1 µM), for the others: at the highest dose activity, negative = toxicity, most hits filed as cytotoxic; actives 2% (n = 360,000); AID 686971; HT-1080 IDH1 knockdown viability, ATP luminescence, 48 h;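 note: potency is the fitted concentration of half-maximal effect; 0% = DMSO wells and -100% = cell-free medium wells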
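In this qHTS, HT-1080 cells depleted of IDH1 are exposed for 48 h at 37 °C to compound titrations. Toxicity is scored from CellTiter-Glo luminescence, with DMSO as full viability and medium alone as none.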
DT40 TDP1 CPT = DT40-hTDP1 cell growth loss with CPT; actives 12% (n = 420,000); Potency, µM (doses to about 46.2 µM), without a hit: at the highest dose activity change, negative = growth inhibition, hits mostly inhibitors; AID 686979; chicken DT40 Tdp1-/-;hTDP1 cells + 20 nM CPT, ATP luminescence, 48 h; note: potency is the fitted concentration of half-maximal effect; nearly all actives have a fitted effect of over 55% in size
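Cell growth measured by CellTiter-Glo luminescence after a minimum 48 h, 37 C compound exposure with 20 nM CPT in Tdp1-knockout DT40 cells stably expressing hTDP1, seeded 400/well; qHTS titration format.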
TDP1 cell noCPT = qHTS for Inhibitors of human tyrosyl-DNA phosphodiesterase 1 (TDP1): qHTS in cells in absence of CPT; DT40 Tdp1-/- hTDP1 cells, no CPT, ATP luminescence, 48 h; Potency, µM (series often up to 46.2 µM), for the others: at the highest dose activity change, negative = growth inhibition, most hits filed as inhibitors; actives 15% (n = 420,000); note: potency is the fitted concentration of half-maximal effect; nearly all actives have a fitted effect of over 55% in size
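Readout: luminescence from CellTiter-Glo after 30 min in the dark at RT. Cells: DT40 Tdp1-/- with stable hTDP1, 400/well. Exposure: compounds alone, ≥48 hr, 37 °C.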
IL1B secr inh = inhibitors of inflammasome signaling (IL-1 beta secretion); activity change, % at 57.5 µM; actives 4.7% (n = 360,000); THP-1 LPS/ATP IL-1B secretion, AlphaLISA, 16 h; hits give low values; AID 743279; in the data active = activity change below about -50%; inconclusive = mostly about -30% to -49%
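THP-1 cells pretreated 1 hr with compounds (up to 57.5 uM final), then stimulated with LPS (250 ng/mL final) plus ATP (1.25 mM final); secreted IL-1B measured by AlphaLISA after 16 hr, decreased signal indicating inhibition.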
12-LOX inh = inhibitors of human 12S-lipoxygenase ALOX12; AID 1671190; actives 1.1% (n = 580,000); Potency, µM (titrated, usually from 108 µM), for inactives: at the highest dose activity change, negative = inhibition, most hits filed as inhibitors; purified 12hLO, xylenol orange hydroperoxide absorbance; P18054; note: potency is the fitted concentration of half-maximal effect
Target sequence (P18054 whole entry, looked up): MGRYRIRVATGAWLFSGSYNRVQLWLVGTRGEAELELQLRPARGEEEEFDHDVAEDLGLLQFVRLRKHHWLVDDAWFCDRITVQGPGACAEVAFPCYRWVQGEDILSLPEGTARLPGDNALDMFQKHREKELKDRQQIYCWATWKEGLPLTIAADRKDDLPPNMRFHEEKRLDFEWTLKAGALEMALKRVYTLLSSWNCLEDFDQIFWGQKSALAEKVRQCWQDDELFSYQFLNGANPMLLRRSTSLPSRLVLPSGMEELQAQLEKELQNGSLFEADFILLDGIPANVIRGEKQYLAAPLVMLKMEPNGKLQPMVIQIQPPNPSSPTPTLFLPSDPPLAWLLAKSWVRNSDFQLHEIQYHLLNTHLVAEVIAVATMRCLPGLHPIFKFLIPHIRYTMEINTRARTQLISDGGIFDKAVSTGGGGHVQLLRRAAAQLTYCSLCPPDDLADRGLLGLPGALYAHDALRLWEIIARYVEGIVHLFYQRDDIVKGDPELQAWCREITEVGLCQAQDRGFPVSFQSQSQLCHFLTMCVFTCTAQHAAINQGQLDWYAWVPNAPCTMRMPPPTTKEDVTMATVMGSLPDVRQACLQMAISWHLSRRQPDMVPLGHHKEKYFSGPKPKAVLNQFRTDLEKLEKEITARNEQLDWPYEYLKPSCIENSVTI
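Purified human 12hLO (150 nM final) in 25 mM Hepes, 0.01% Triton X-100, pH 7.0 was preincubated 15 min at room temperature with compound. Then 40 uM arachidonic acid was added, 30 min. Hydroperoxide was read by Fe-XO absorbance ratio 573/405 nm.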
Numbers without * were called inactive; ? = inconclusive; . = no result given; ! = repeats disagree; [ ] = remark or other dose. The full list was thinned out, with hits kept by preference. Unless noted, calls come from the whole dose curve; as a rule, active = well fitted curve in the direction sought with a large enough effect; inconclusive = small, poorly fitted or top-dose-only effect, or another doubt; inactive = no such curve, though single readings can be large; an effect the other way counts as inactive or inconclusive. Unless noted, % is set by controls: 0 for no effect and ±100 for the full control effect.

SMILES | HT1080-NT tox | HT1080 IDH1KD tx | DT40 TDP1 CPT | TDP1 cell noCPT | IL1B secr inh | 12-LOX inh
COC(=O)c1cc(-c2ccc(C)cc2)n[nH]1 | 10.9% | 10.6% | -25.6% | -14.0% | -10.9 | 8.8%
CNc1ccc(Br)cc(C(=O)/C=C/c2ccc3c(c2)OCO3)c1=O | ? | ? | 18.4µM* | 18.4µM* | -100.3* | ?
O=C(CSc1ccc(-c2cccs2)nn1)Nc1ccccc1 | -11.5% | -5.5% | 13µM*! | 20.6µM* | -15.4 | -9.1%
Cn1cc(CC(=O)N2CCCc3ncc(C(=O)NCc4cccs4)cc32)c2ccccc21 | . | . | . | . | . | -15.1%
Cc1c(C(=O)O)oc2c1-c1nn(Cc3ccc(Cl)cc3)cc1CC2 | . | . | 11.8% | -9.0% | . | ?
COc1ccc2cc(C(=O)C3CCCN(C(=O)C4=NN(C)C(=O)CC4)C3)ccc2c1 (stereo unspecified) | 2.3% | 9.6% | -25.7% | ? | 8.1 | 1.3%
CCCCC(=O)N1CCCC2CCCCC21 (stereo unspecified) | . | . | . | . | . | 10.7%
O=S(=O)(Nc1cccc(-c2cn3ccsc3n2)c1)c1ccc(F)cc1 | -7.1% | -11.3% | ? | ? | -17.7 | -2.5%
Cc1cc(C)cc(NC(=O)c2cc(-c3ccncc3)nc3ccccc23)c1 | . | . | . | . | . | 35.2%
COC(=O)c1ccc(OCC(O)Cn2cnc3cc(C)c(C)cc32)cc1 (stereo unspecified) | . | . | ? | 9.2µM* | . | 5.4%
OC1(c2ccccc2)CN(c2ccccc2)C2=[N+]1CCS2 (stereo unspecified) | 4.5% | 1.1% | ? | -28.1% | -66.4* | ?
O=C(NCc1ccc2c(c1)OCO2)C1CCN(S(=O)(=O)c2cccs2)CC1 | 12.5% | 2.1% | -19.8% | -10.4% | -10.6 | -12.6%
Cc1nc2cc(-c3cccc(F)c3)nn2c(N2CCN(C(=O)c3ccco3)CC2)c1C | -5.4% | -6.6% | 14.6µM* | 14.6µM* | -14.3 | 7.6%
COc1cccc2c1OC[C@@H](CO)[C@H]2N(C)C(=O)Nc1ccccc1 | 12.9% | 6.4% | -5.1% | -0.3% | 17.8 | 19.4%
CN1CC(=O)N2CCN(Cc3csc(-c4ccccc4)n3)CC2C1=O (stereo unspecified) | . | . | . | . | . | 14.3%
CC(NC(=O)C(Cc1ccccc1)NC(=O)OC(C)(C)C)c1ccc(O)cc1 (stereo unspecified) | . | . | . | . | . | 6.6%
CCn1c(N)c(C(=O)NCCCOC)sc1=S | 9.4% | 4.6% | 9.8% | -22.9% | -2.2 | 39.8µM*
O=C(/C=C/c1ccc(Br)cc1)NC(=S)NNC(=O)c1ccco1 | 16.4µM* | 14.6µM* | ? | 18.4µM* | 38.8 | ?
O=C(Nc1cccc(Cl)c1Cl)c1csc([C@@H]2O[C@H](CO)[C@@H](O)[C@H]2O)n1 | 19.2% | 26.8% | 23.1µM* | ? | 25.1 | 12.6%
COc1ccccc1NS(=O)(=O)c1cc(NC(=O)c2cnccn2)ccc1N1CCOCC1 | 3.0% | -9.0% | -17.0% | 0.0% | 4.7 | 10.9%
COc1ccc(/C(C#N)=C/c2ccc(-c3cccc(C(F)(F)F)c3)o2)cc1OC | . | . | . | . | . | -7.2%
O=C(O)CCSc1ccccc1Cl | . | . | . | . | . | -10.5%
CCOC(=O)c1cnc2c(OC)cccc2c1N1CCN(c2ccccc2OC)CC1 | -26.4% | -14.6% | ? | 13µM* | -96.9* | 0.0%
Cc1cccn2c(=O)c3cc(C(=O)NCC4CCCO4)c(=N)n(C4CCCCC4)c3nc12 (stereo unspecified) | -8.8% | -14.6% | -18.8% | ? | -17.0 | ?
COc1ccc(CCNc2nc(-c3cccnc3)nc3ccccc23)cc1OC | ? | 10.3µM* | 13µM* | 9.2µM* | ? | -14.8%
SMILES | HT1080-NT tox | HT1080 IDH1KD tx | DT40 TDP1 CPT | TDP1 cell noCPT | IL1B secr inh | 12-LOX inh
CC(C)c1ccc(C(=O)Nc2cc(-c3ccccc3F)nn2-c2ccccc2)cc1 | . | . | 20.6µM* | 10.3µM* | . | -18.9%
CCc1cc2c(=O)[nH]c(CC(N)=O)nc2s1 | 9.2% | 11.6% | 0.7% | -14.3% | -65.8* | -15.0%
COc1ccccc1[C@@H]1CN(C(=O)Cc2nonc2C)C[C@H]1C(=O)O | . | . | . | . | . | 15.4%
COC(=O)[C@@]1(Cc2ccc(F)cc2)[C@H]2c3cc(C(=O)N4CCCC4)n(Cc4ccc(C(F)(F)F)nc4)c3C[C@H]2CN1C(=O)c1ccccc1 | -12.4% | -10.2% | ? | ? | ? | 10.3%
O=C(N/N=C/c1ccccn1)c1ccccc1 | -2.8% | -22.8% | ? | 18.4µM* | 73.4 | -1.8%
Cc1cc(C(=O)NCC(=O)N2CCCCCNC(=O)CC2c2ccccc2)nn1C (stereo unspecified) | . | . | . | . | . | 16.8%
CCc1nn2c(=O)cc(COC(=O)c3cccc(NC(=O)CCc4ccccc4)c3)nc2s1 | . | . | ? | 6.51µM* | . | ?
CC(OC(=O)c1ccc(C#N)cc1)C(=O)C12CC3CC(CC(C3)C1)C2 (stereo unspecified) | . | . | . | . | . | -47.4%
COc1ccccc1N1CCN(C(=O)c2ccccc2Oc2ccccc2)CC1 | -14.0% | -2.2% | ? | ? | -21.4 | 222.5%
CCc1cc(=O)n(CC(=O)Nc2cccc(SC)c2)c(N2CCOCC2)n1 | . | . | . | . | . | -16.6%
COc1ccc(-c2noc(N3CCC(C(=O)NCc4ccccc4Cl)CC3)n2)cc1 | -9.3% | -11.9% | 16.4µM* | 25.9µM* | -2.0 | 8.3%
COc1ccc(-n2nc(C3CCN(C(=O)c4ccccc4Cl)CC3)[nH]c2=O)cc1 | . | . | . | . | . | 27.6%
CCOC(=O)Cc1csc(NC(=O)CSc2nc(=O)[nH]c3c2CCC3)n1 | 2.3% | 5.0% | 0.2% | -28.2% | -90.2* | -4.7%
Nc1c(C(=O)NC2CC2)sc2nc3c(c(-c4ccco4)c12)CC/C3=C/c1ccco1 | -6.3% | -11.6% | 18.4µM* | 16.4µM* | -74.7* | .
Cc1cc2nc(-c3ccccc3)c(CC(C)(C)C)n2c(C)c1Br | -21.2% | -26.4% | 14.6µM* | 18.4µM* | 99.1 | -6.6%
Cc1cc(C)nc(Nc2n[nH]c(COc3ccccc3)n2)n1 | 28.8% | 22.9% | ? | 18.4µM* | -9.7 | 12.3%
Cc1ccc(C2=NC(C)(C)N=C2SCC(=O)Nc2ccc(C)c(C)c2)cc1 | . | . | . | . | . | -8.0%
CCOc1ccc(Sc2cc(C(=O)NCCc3ccccc3)c3ccccc3n2)cc1 | . | . | -15.4% | -28.4% | . | -2.5%
O=[N+]([O-])/C=C\c1ccc(N2CCCC2)c(F)c1 | ? | 3.26µM* | 7.31µM* | 2.59µM* | -55.5* | .
CCCCSCCCNC(=O)C1CCC(CNS(=O)(=O)c2c(C)cc(C)cc2C)CC1 (stereo unspecified) | . | . | 14.6µM* | 18.4µM* | . | ?
COc1ccc(-c2nc(-c3cccc(C)c3)nc(N3CCN(C)CC3)c2C#N)cc1 | 0.1% | -0.3% | 14.6µM* | 16.4µM* | -20.2 | ?
